Data reported in PubChem BioAssay AID588690 (Broad Institute, 2011).
The whole screen tested about 2,400 compounds, of which fewer than 10 were called active. Not shown: some 1% with an inconclusive outcome. These entries were drawn from the full list. Unmarked numbers belong to inactive results.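 How the source made its calls: active means highest replicate activation at or above 34% and every replicate reaching that threshold; inconclusive means meets only one of the two criteria; inactive means meets neither criterion.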

target: Protein FosB (Mus musculus) (UniProt P13346); assay: activators of mouse delta FosB DNA binding, confirmation, biochemical, fluorescence polarization, TAMRA-CDK5 oligo, cherry-picked samples (AID 588690); conditions: purified delta FosB, at 24.9 µM, active compounds read high, normalised: neutral wells 0, positive control 100;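 further: higher polarization means more probe DNA bound by delta FosB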
Sequence (P13346 whole entry, looked up): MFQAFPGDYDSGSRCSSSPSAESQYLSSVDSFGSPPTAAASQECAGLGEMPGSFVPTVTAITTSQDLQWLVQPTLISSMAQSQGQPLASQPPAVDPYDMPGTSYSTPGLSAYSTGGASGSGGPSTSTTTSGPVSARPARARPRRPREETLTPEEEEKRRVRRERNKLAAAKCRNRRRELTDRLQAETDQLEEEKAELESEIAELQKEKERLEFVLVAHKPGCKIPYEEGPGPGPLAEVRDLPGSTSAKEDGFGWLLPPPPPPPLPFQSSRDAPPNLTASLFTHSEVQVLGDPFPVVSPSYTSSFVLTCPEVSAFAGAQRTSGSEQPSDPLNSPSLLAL

Row | Compound | activation [%]
1 | O=C(Nc1ccc(Br)cc1)c1cc(S(=O)(=O)Nc2ccccn2)ccc1Cl | 0.723
2 | COc1cccc(CNC(=O)c2nnn(CC(=O)Nc3cc(Cl)ccc3C)c2N)c1 | 5.89
3 | Cc1ccc2nc(-c3ccccn3)cc(C(=O)Nc3ccc4c(c3)OCO4)c2c1 | 5.01
4 | CN(C)CC(O)COc1ccc(C(C)(C)c2ccc(OCC(O)CN(C)C)cc2)cc1 (stereo not drawn) | 3.1
5 | O=C(Cn1cc(-c2nnnn2-c2ccc(Cl)cc2)c(=O)c2ccccc21)c1ccccc1 | 0.385
6 | CCn1c(=O)c2cc(C(=O)Nc3cccc(C(C)=O)c3)sc2c2ccccc21 | 8.7
7 | CC(=O)Nc1ccc(C(=O)CSc2nnc(Cc3ccccc3)o2)cc1 | 1.84
8 | O=C(N/N=C/c1cccc(O)c1)c1cc2c(ccc3ccccc32)o1 | -5.62
9 | CC(=O)c1ccc(NC(=O)C2CC(=O)Nc3nc4ccccc4n32)cc1 (stereo not drawn) | -4.9
10 | CCCCn1c(N)c(N(CCC(C)C)C(=O)COC(=O)c2ccc(CC)cc2)c(=O)[nH]c1=O | 0.0735
11 | Cc1sc2nc(CSCC(=O)Nc3c(Cl)cccc3Cl)[nH]c(=O)c2c1C | -0.487
12 | COc1cccc(NC(=O)Cn2c3ccc(F)cc3c3nc4n(c(=O)c32)CCS4)c1 | -5.72
13 | COc1ccc(-c2cc3n(n2)CCc2nc4ccccc4n2-3)cc1 | 6.36
14 | O=C(COC(=O)c1ccc(S(=O)(=O)N2CCc3ccccc3C2)cc1)NC(=O)NCc1ccco1 | -0.464
15 | O=c1c2ccccc2oc2nc(C3CCCCC3)n(Cc3ccco3)c(=O)c12 | -1.5
16 | Cc1ccc2nc(NC(=O)C3CCN(S(=O)(=O)c4ccc5c(c4)oc(=O)n5C)CC3)sc2c1 | -11.8
17 | COC(=O)c1sc2ncccc2c1OCc1ccc(Cl)cc1Cl | -1.37
18 | O=C(N/N=C/c1ccco1)c1ccc(NC(=O)C2CC2)cc1 | -0.767
19 | O=C1c2cccc3cccc(c23)C(=O)N1c1cccc(O)c1 | 3.04
20 | COc1cc2[nH]c(=O)n(Cc3ccc(C(=O)NC4CCN(Cc5ccccc5)CC4)cc3)c(=O)c2cc1OC | 0.608
21 | Cc1ccc(-c2cc(C(=O)N/N=C/C=C/c3ccccc3)n[nH]2)o1 | 2.21
22 | COc1ccccc1NC(=O)C1=C(C)Nc2nnnn2C1c1cccc(Br)c1 (stereo not drawn) | 5.03
23 | Nc1nonc1-n1nnc(C(=O)N/N=C/c2ccc(Cl)cc2)c1-c1ccc2c(c1)OCO2 | 1.91
